Source: PubChem BioAssay (NCI)
This is part of a sample that, as a whole, favours compounds with a hit. Of some 83,000 tested, about 20% had one in any assay.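 Cells were grown in 96-well plates and exposed to the test compound at a single concentration for 48 hours; results are reported as percent growth, with values below 10 considered active.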 Unmarked numbers belong to inactive results. Calls of active or inactive are those of the source.

Tests used:
Assay in all cases: NCI-60 one-dose screen, 48 h (100 = growth as untreated, 0 = no growth, -100 = all killed)
Conditions in all cases: 10 µM unless noted
NCI-H23 lung = tested on: NCI-H23 lung
NCI-H226 lung = tested on: NCI-H226 lung
NCI-H322M lung = tested on: NCI-H322M lung
HOP-62 NSCLC = tested on: HOP-62 NSCLC
NCI-H460 lung = tested on: NCI-H460 lung
NCI-H522 lung = tested on: NCI-H522 lung
A549/ATCC NSCLC = tested on: A549/ATCC NSCLC
786-0 renal = tested on: 786-0 renal
COLO 205 colon = tested on: COLO 205 colon
DU-145 prostate = tested on: DU-145 prostate
K-562 leukemia = tested on: K-562 leukemia
MALME-3M melanoma = tested on: MALME-3M melanoma
MDA-MB-231 breast = tested on: MDA-MB-231 breast
RXF 393 renal = tested on: RXF 393 renal
SF-268 CNS = tested on: SF-268 CNS
SF-295 CNS = tested on: SF-295 CNS
SF-539 CNS = tested on: SF-539 CNS
UACC-257 melanoma = tested on: UACC-257 melanoma
M14 melanoma = tested on: M14 melanoma
HCT-15 colon = tested on: HCT-15 colon

SMILES | growth (NCI-H23 lung) | growth (NCI-H226 lung) | growth (NCI-H322M lung) | growth (HOP-62 NSCLC) | growth (NCI-H460 lung) | growth (NCI-H522 lung) | growth (A549/ATCC NSCLC) | growth (786-0 renal) | growth (COLO 205 colon) | growth (DU-145 prostate) | growth (K-562 leukemia) | growth (MALME-3M melanoma) | growth (MDA-MB-231 breast) | growth (RXF 393 renal) | growth (SF-268 CNS) | growth (SF-295 CNS) | growth (SF-539 CNS) | growth (UACC-257 melanoma) | growth (M14 melanoma) | growth (HCT-15 colon)
O=C(Nc1ccc(Nc2ccncc2)cc1)c1ccc(Nc2ccnc3ccc([N+](=O)[O-])cc23)cc1[N+](=O)[O-] | 83% | 103% | 89.5% | 127% | 44.9% | 43.2% | 35.2% | 50.1% | 122% | 56.8% | 107% | -49.8% (active) | 94.9% | 35.9% | -11.6% (active) | 19.4% | 53.3% | 70.9% | 92.7% | 86.7%
CCC(C)CC(C)C(=O)c1c(O)ccn(OC)c1=O (stereo not given) | 84.7% | 84.2% | 69.2% | 54.8% | 77.8% | 90.9% | 90.8% | 101% | 109% | 66.8% | 69.3% | 80.7% | 61.7% | 72.5% | 54.2% | 87.1% | 63.2% | 97.7% | 71.1% | 29.9%
NC(=O)c1ncn([C@@H]2O[C@H](CO)[C@@H](O)[C@H]2O)n1 | 99.1% | 106% | 88.3% | 97.2% | 100% | 70.6% | 91.2% | 95.6% | 82.6% | 82.7% | 88.3% | 92.7% | 89.5% | 119% | 109% | 95.5% | 108% | 103% | 98.8% | 83.7%
CC(C)[O-].CC(C)[O-].CN(CCN(C)Cc1cc(F)cc(F)c1[O-])Cc1cc(F)cc(F)c1[O-].[Ti+4] | 6.91% (active) | 25.6% | 0.494% (active) | -5.62% (active) | -27.8% (active) | -32.3% (active) | 2.03% (active) | 19.1% | 1.34% (active) | 17.7% | 8.81% (active) | -55.4% (active) | 11% | -79.1% (active) | 6.13% (active) | -9.78% (active) | -0.0224% (active) | 17.1% | -41.9% (active) | 15.5%
COc1ccc(C2=NN(C(=O)c3cc(OC)c(OC)c(OC)c3)C(c3ccc(C#N)cc3)C2)cc1OC (stereo not given) | 43.2% | 52.4% | 36.9% | 36.1% | 9.81% (active) | -16% (active) | 22% | 25.1% | -9.28% (active) | 5.75% (active) | 20.6% | 39.5% | 18.2% | -17.2% (active) | 49.3% | -3.96% (active) | -13.3% (active) | 69.2% | -6.86% (active) | 26.7%
C[C@]12CC[C@@H]3c4ccc(O)c([N+](=O)[O-])c4CC[C@H]3[C@@H]1CC[C@@H]2NS(=O)(=O)c1ccc(C(F)(F)F)cc1 | 28% | 53.7% | 54.1% | 56.2% | 10.5% | -67.8% (active) | 19.5% | 43% | 98% | 47.4% | 6.98% (active) | 31% | -9.58% (active) | -1.18% (active) | 36% | 18.7% | 62.4% | 44% | 34.2% | 18%
COC(=O)C[C@@H]1CC=CC(=O)/C1=C(O)/C=C/c1ccccc1 | -43.4% (active) | -40.6% (active) | -14.4% (active) | -42.8% (active) | -42.5% (active) | -64.2% (active) | -0.275% (active) | -77.5% (active) | -57.2% (active) | -28.4% (active) | 3.07% (active) | -60% (active) | -63% (active) | -83.6% (active) | 22.3% | -14.6% (active) | -39.1% (active) | -39.3% (active) | -70.2% (active) | -53.9% (active)
[O-]/[N+](=C\C=C\c1ccccc1)c1ccccc1 | 103% | 97.8% | 113% | 116% | 107% | 102% | 144% | 101% | 141% | 111% | 98.1% | 158% | 102% | 405% | 101% | 102% | 103% | 127% | 115% | 104%
O=C1/C(=C/c2ccc([N+](=O)[O-])o2)Oc2ccc(Br)cc21 | 74.1% | 98% | 75.6% | 94.3% | 107% | -66.1% (active) | 107% | 28.3% | 8.53% (active) | 72.1% | -1.79% (active) | -28.3% (active) | 42.8% | -29.6% (active) | 48.1% | 99.4% | 88% | 69.1% | 44.9% | 0.437% (active)
CC1=NN(c2ccccc2Cl)C(=O)/C1=C\c1cn(S(=O)(=O)c2ccc(C)cc2)c2ccccc12 | 83.9% | 79.9% | 105% | 62.3% | 119% | 107% | 109% | 94.9% | 142% | 114% | 138% | 114% | 85.4% | 137% | 104% | 114% | 114% | 115% | 82.1% | 105%
Cc1cc2c(cc1[N+](=O)[O-])NC(CNC(C)C)CC2 (stereo not given) | 93.9% | 93.6% | 113% | 103% | 107% | 105% | 104% | 92.9% | 120% | 105% | 96.5% | 117% | 107% | 117% | 95.1% | 102% | 103% | 106% | 92% | 102%
O=[N+]([O-])c1ccc(Oc2cccc(C(F)(F)F)c2)c([N+](=O)[O-])c1 | 27.7% | 47.6% | 90.3% | 101% | 95.6% | -16% (active) | 97.2% | 47.5% | 2.36% (active) | 95.2% | 11.2% | 52.3% | 19.7% | 53.6% | 32.2% | 108% | 36.9% | 53.7% | 9.6% (active) | 19%
OCc1nnn(-c2ccccc2)c1CO | 112% | 114% | 118% | 110% | 116% | 101% | 110% | 105% | 159% | 113% | 132% | 122% | 107% | 104% | 105% | 115% | 116% | 124% | 110% | 96.7%
COc1cc2c(c(OC)c1OC)CCc1cnoc1-2 | 104% | 102% | 107% | 156% | 106% | 102% | 103% | 155% | 134% | 116% | 99.8% | 100% | 107% | 121% | 109% | 108% | 100% | 103% | 122% | 102%
O=C1C[C@@H]2/C(=C(O)\C=C\c3ccccc3)C(=O)C=C[C@@H]2O1 | 77% | 39.9% | 26.1% | 2.64% (active) | 12.1% | -66.3% (active) | 36.7% | -46.7% (active) | -73.4% (active) | -16.8% (active) | 14.3% | -35.1% (active) | -45.7% (active) | -92.9% (active) | 11.6% | 71.2% | -43.3% (active) | -43.4% (active) | -65.9% (active) | -7.83% (active)
